The values below come from PubChem BioAssay (NCI).

Test systems include SK-MEL-2 melanoma; EKVX NSCLC; SN12C renal; UO-31 renal; TK-10 renal; ACHN renal; CAKI-1 renal; A498 renal; MOLT-4 leukemia; CCRF-CEM leukemia.
What all share (experiment): NCI-60 one-dose screen, 48 h (100 = growth as untreated, 0 = no growth, -100 = all killed)
What all share (details): 10 µM unless noted

About 83,000 compounds went through this panel and 20% of them were active in at least one assay; those are over-represented in the sample as a whole.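 Cell lines were cultured in 96-well plates, exposed to a single compound concentration, and assessed for percent growth 48 hours later.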 A number with no mark means an inactive call. Calls of active or inactive are those of the source. Rule for the calls: active = growth percent below 10; inactive = the rest.

As to `C=C1CCC2C3(C)COC(C)(C)OC3CCC2(C)C1C/C=C1/C(=O)OCC1OC(C)=O` (centres undefined), the growth was 49.2% in the experiment on SK-MEL-2 melanoma; 53.5% with EKVX NSCLC; 33% in the experiment on SN12C renal; 64.6% with UO-31 renal; 68.7% in the experiment with TK-10 renal; 24.3% in the experiment with ACHN renal. For the same molecule, the growth is 19.3% in the experiment with CAKI-1 renal, 116% with A498 renal and -16.8% (active) with MOLT-4 leukemia.

`COc1ccc(CN2C(=O)/C(=C\c3cc(OC)c(OC)c(OC)c3)c3cc(OC)ccc32)cc1`: the growth is -13.4% (active) with SK-MEL-2 melanoma; 13.5% in the experiment with EKVX NSCLC; 18% in the experiment on SN12C renal; 6.01% (active) with UO-31 renal; 11.2% in the experiment on TK-10 renal; -60.5% (active) in the experiment with ACHN renal. The figures for the growth in the experiment on CAKI-1 renal, with A498 renal and in the experiment with MOLT-4 leukemia were -2.31% (active), 38.6% and -24.7% (active), respectively.

As for `CC(C)n1cc2c(N)ncnc2n1`, the growth is 89.5% with SK-MEL-2 melanoma; 88.1% with EKVX NSCLC; 98.2% in the experiment on SN12C renal; 90% in the experiment on UO-31 renal; 96.6% in the experiment on TK-10 renal; 105% with ACHN renal. Moreover, the growth is 79.4% with CAKI-1 renal, 126% with A498 renal and 98.2% in the experiment on MOLT-4 leukemia.

As to `O=[N+]([O-])c1cccc(-c2nc3sccn3c2-c2ccnc(NCCCNS(=O)(=O)c3ccc(F)cc3)n2)c1`, the growth in the experiment on SK-MEL-2 melanoma was -15.9% (active); in the experiment with EKVX NSCLC, 18.3%; in the experiment with SN12C renal, 10.6%; in the experiment on UO-31 renal it was -26.8% (active); in the experiment on TK-10 renal it was 44.6%; with ACHN renal, 5.38% (active). Also, the growth in the experiment on CAKI-1 renal was 9.79% (active); in the experiment on A498 renal it was 29.7%; in the experiment on CCRF-CEM leukemia, 1.95% (active); in the experiment on MOLT-4 leukemia it was -18.2% (active).

`O=C1Nc2c(ccc(Cl)c2Cl)/C1=C/c1cc(Br)c(O)c(Br)c1`: the growth in the experiment with SK-MEL-2 melanoma is 73.2%; with EKVX NSCLC it was 47.3%; with SN12C renal, 80.2%; with UO-31 renal, 60.4%; in the experiment on TK-10 renal it was 96.7%; in the experiment with ACHN renal it was 70.8%. For the same molecule, the growth in the experiment on CAKI-1 renal was 46.8%; in the experiment on A498 renal, 48.9%; in the experiment on MOLT-4 leukemia, 63.8%.

Consider `C/C(Cc1ccc(Cl)cc1)=C(\c1ccc(OCCN2CCCCCC2)cc1)c1ccc(OC(=O)C2CCCCC2)cc1`, for which the growth in the experiment on SK-MEL-2 melanoma is 81.6%; with EKVX NSCLC, 81%; with SN12C renal, 67%; in the experiment with UO-31 renal, 40.9%; in the experiment with TK-10 renal, 84.1%; in the experiment with ACHN renal it was 87%. Also, the growth in the experiment on CAKI-1 renal is 80.8%; in the experiment on A498 renal it was 82%; with CCRF-CEM leukemia, 55.3%; with MOLT-4 leukemia, 25.6%.

With `CCN(CC)C12CCCCC1(C)C(C#N)(C#N)C(C#N)=C(N)O2` (centres undefined), the growth in the experiment on SK-MEL-2 melanoma is 112%; in the experiment with EKVX NSCLC, 89.3%; with SN12C renal it was 97.5%; in the experiment with UO-31 renal, 82.7%; in the experiment on TK-10 renal it was 93.2%; in the experiment on ACHN renal, 106%. Besides, the growth in the experiment on CAKI-1 renal was 91.8%; with A498 renal, 122%; in the experiment with MOLT-4 leukemia it was 108%.

With `NS(=O)(=O)N(c1cc(C(F)(F)F)cc(C(F)(F)F)c1)C1CCN(Cc2ccc(F)cc2)CC1`, the growth is 74.2% in the experiment on SK-MEL-2 melanoma; 72.2% in the experiment with EKVX NSCLC; 42.2% in the experiment with SN12C renal; 35.6% in the experiment with UO-31 renal; 81.4% with TK-10 renal; 75.2% in the experiment with ACHN renal. The growth in the experiment with CAKI-1 renal is 62.5%; with A498 renal, 76.3%; in the experiment on CCRF-CEM leukemia it was 64%; in the experiment on MOLT-4 leukemia, 39%.

For the molecule `NC(=S)N/N=C/c1cc(-c2cccc(N)c2)ccn1`, the growth in the experiment with SK-MEL-2 melanoma is 45.5%; with EKVX NSCLC it was 37.8%; with SN12C renal, 16.7%; in the experiment on UO-31 renal it was 12.4%; in the experiment with TK-10 renal, 46.6%; in the experiment with ACHN renal, 7.92% (active). For the same molecule, the growth was -9.57% (active) in the experiment on CAKI-1 renal, 37.3% with A498 renal and 7.42% (active) with MOLT-4 leukemia.

Consider `CC(C)CC(CC1=CCC2CC1C2(C)C)C1=C(O)C(C)(C)C(=O)C(C)(C)C1=O` (centres undefined), for which the growth in the experiment with SK-MEL-2 melanoma is -18.2% (active); with EKVX NSCLC, 20%; in the experiment with SN12C renal, 3.56% (active); in the experiment on UO-31 renal, 8.44% (active); in the experiment with TK-10 renal, 15.6%; in the experiment on ACHN renal, 3.98% (active). Also, the growth in the experiment on CAKI-1 renal is 6.44% (active); with A498 renal, -17.9% (active); in the experiment with CCRF-CEM leukemia, 1.78% (active); in the experiment on MOLT-4 leukemia, -24% (active).

With `CC(=O)C1=C(O)C=C2Oc3c(C(=O)/C=C/c4cc(C(F)(F)F)cc(C(F)(F)F)c4)c(O)c(C)c(O)c3[C@]2(C)C1=O`, the growth with SK-MEL-2 melanoma was -49.7% (active); with EKVX NSCLC, -33.9% (active); with SN12C renal it was -34.1% (active); in the experiment on UO-31 renal it was -31.4% (active); in the experiment on TK-10 renal it was -32.5% (active); with ACHN renal, -75.7% (active). The growth with CAKI-1 renal is 5.35% (active); in the experiment with A498 renal it was -87.7% (active); in the experiment on CCRF-CEM leukemia, -18.1% (active); in the experiment on MOLT-4 leukemia it was -14.1% (active).

`CCOC(=O)C(Cc1cc(I)c(O)c(I)c1)NC(=O)c1ccccc1` (centres undefined): the growth with SK-MEL-2 melanoma is 97.6%; in the experiment on EKVX NSCLC, 101%; in the experiment on SN12C renal it was 97.6%; with UO-31 renal it was 92.2%; with TK-10 renal, 88.4%; in the experiment with ACHN renal, 93.5%. Also, the growth with CAKI-1 renal was 95.7%; in the experiment on A498 renal, 78.7%; in the experiment on CCRF-CEM leukemia, 95.3%; in the experiment with MOLT-4 leukemia, 91.5%.

As to `Cc1cc2cc3cc(C)c(N(C)C)cc3[n+](C)c2cc1N(C)C`, the growth with SK-MEL-2 melanoma is -22% (active); in the experiment on EKVX NSCLC, 52%; in the experiment on SN12C renal it was 10.7%; with UO-31 renal, 62.1%; in the experiment with TK-10 renal, -17.4% (active); in the experiment on ACHN renal it was 43.8%. For the same molecule, the growth with CAKI-1 renal was 47.2%; with A498 renal, 56.9%; in the experiment with CCRF-CEM leukemia, 13%; in the experiment with MOLT-4 leukemia it was 33.9%.

Regarding `CCn1cc2c(cc1=O)-c1nc3ccccc3c3ccnc(c13)C2=O`, the growth was 62.3% with SK-MEL-2 melanoma; 87.8% in the experiment on EKVX NSCLC; 16.5% in the experiment on SN12C renal; 42.5% with UO-31 renal; 86.1% in the experiment with TK-10 renal; 10.1% with ACHN renal. Also, the growth with CAKI-1 renal is 60%; with A498 renal it was 81.7%; with CCRF-CEM leukemia, 104%; with MOLT-4 leukemia it was 80.6%.
